In PubChem BioAssay AID504339 (National Center for Advancing Translational Sciences (NCATS), 2011):
Screen size: about 390,000 compounds; about 17,000 (4.4%) were called active. Entries that show only a call come without a potency. About 8% were inconclusive and are not listed. Calls come from the whole dose curve; as a rule, active = well fitted inhibition curve with a large enough effect; inconclusive = small, poorly fitted or top-dose-only effect; inactive = no such curve, though single readings can be large or run the other way. The full list was thinned out, with actives kept by preference.

Target: Lysine-specific demethylase 4A (Homo sapiens) (UniProt O75164)
Test: qHTS Assay for Inhibitors of JMJD2A-Tudor Domain; note: nearly all actives have a fitted effect of over 50% in size
Details: AlphaScreen JMJD2A-Tudor / H3K4me3 peptide binding; series mostly up to 114 µM
Potency is the fitted concentration of half-maximal effect.

Chain of Lysine-specific demethylase 4A (Homo sapiens) (O75164 whole entry, looked up, the tested form may be a part): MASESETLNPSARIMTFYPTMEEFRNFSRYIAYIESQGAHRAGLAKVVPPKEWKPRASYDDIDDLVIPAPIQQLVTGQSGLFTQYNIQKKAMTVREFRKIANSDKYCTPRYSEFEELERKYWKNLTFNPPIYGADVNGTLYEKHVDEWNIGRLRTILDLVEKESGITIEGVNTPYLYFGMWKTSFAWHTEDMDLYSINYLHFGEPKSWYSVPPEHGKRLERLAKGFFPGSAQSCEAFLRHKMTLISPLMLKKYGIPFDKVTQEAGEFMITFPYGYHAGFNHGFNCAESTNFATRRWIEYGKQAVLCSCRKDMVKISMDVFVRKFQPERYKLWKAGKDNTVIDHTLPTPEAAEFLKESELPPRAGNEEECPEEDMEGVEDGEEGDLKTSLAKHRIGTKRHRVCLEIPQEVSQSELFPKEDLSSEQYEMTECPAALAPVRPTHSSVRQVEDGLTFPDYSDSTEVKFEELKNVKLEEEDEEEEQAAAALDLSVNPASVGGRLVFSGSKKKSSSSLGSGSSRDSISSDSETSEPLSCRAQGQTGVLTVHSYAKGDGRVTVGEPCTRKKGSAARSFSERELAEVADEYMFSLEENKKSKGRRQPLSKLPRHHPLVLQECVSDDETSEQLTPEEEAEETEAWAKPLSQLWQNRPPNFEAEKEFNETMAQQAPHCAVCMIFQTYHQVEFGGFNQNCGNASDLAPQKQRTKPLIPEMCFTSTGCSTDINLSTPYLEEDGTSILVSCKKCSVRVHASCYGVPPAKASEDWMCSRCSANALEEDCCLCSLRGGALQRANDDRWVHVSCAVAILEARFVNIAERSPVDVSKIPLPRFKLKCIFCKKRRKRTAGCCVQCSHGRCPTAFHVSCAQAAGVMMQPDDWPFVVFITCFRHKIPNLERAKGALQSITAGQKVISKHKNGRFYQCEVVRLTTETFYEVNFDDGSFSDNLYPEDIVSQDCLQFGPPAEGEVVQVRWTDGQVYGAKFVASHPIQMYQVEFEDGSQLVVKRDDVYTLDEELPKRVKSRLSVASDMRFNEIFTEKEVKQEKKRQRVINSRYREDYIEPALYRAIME

Compound	Potency
CN(C)c1cc(N)c2ccccc2n1 (tested in a mixture with another compound)	2.82 µM (active)
Cc1[nH]n(-c2ccccc2)c(=O)c1CCOC(=O)c1ccc(C(F)(F)F)cc1	inactive
NC(=O)[C@H]1CC2(CC(c3cccc(NC(=O)[C@H]4CCC(=O)N4)c3)=NO2)CN1C(=O)c1ccccc1C(=O)c1ccccc1 (some centres not stated)	89.1 µM (active)
COc1ccc(-c2nc(SCC(=O)N3CCCCC3C)n[nH]2)cc1 (configuration not stated)	inactive
Cc1cc(Br)ccc1NC(=O)Cn1cnc2sc(C)c(S(=O)(=O)N3CCN(C)CC3)c2c1=O	inactive
COc1c(O)cc2oc(-c3ccc(O)c(O)c3)cc(=O)c2c1O	31.6 µM (active)
O=[N+]([O-])c1ccc(COc2ccccc2CN2CCOCC2)cc1	inactive
CCOc1cccc(/C(O)=C2/C(=O)C(=O)N(CCOC)C2c2ccncc2)c1 (configuration not stated)	inactive
O=C(CSc1nc(-c2ccccc2)cs1)Nc1cccc([N+](=O)[O-])c1	inactive
COCCCn1c(SCC(=O)Nc2ccccc2)nnc1-c1ccncc1	inactive
CSc1ccc(CNCCN2CCOCC2)cc1	inactive
S=c1[nH]nc(-c2ccco2)n1/N=C/c1ccccc1	3.55 µM (active)
COc1ccc(/C=C/c2noc(-c3ccccc3O)n2)cc1OC	inactive
O=C(CC(NCc1cccnc1)C(=O)O)Nc1ccc(O)cc1 (configuration not stated)	25.1 µM (active)
C=CCNCCCCOc1ccccc1	inactive
COc1ccc(-c2cc(C(=O)N3CCN(Cc4ccc5c(c4)OCO5)CC3)on2)cc1OC	20 µM (active)
CCn1c(C(=O)Nc2cc(Cl)ccc2C)cc2sc(Cl)cc21	inactive
COc1cccc(CC(=O)OCC(=O)NCc2ccc3c(c2)OCO3)c1	inactive
COc1ccc2nc(N3CCN(C(=O)c4ccc([N+](=O)[O-])o4)CC3)sc2c1	inactive
COc1ccc(CNc2nc(NCc3ccc(OC)cc3)c3ncn(C4CCCC4)c3n2)cc1	inactive
CCOc1cc(CN2CCN(C(=O)CC(C)C)CC2)ccc1OC	3.16 µM (active)
CCOc1ccccc1N(C)C(=O)c1cc2c(s1)-c1ccccc1OC2	inactive
COc1cccc(-c2nc(S(=O)(=O)c3ccc(C)cc3)c(NCc3ccccc3)o2)c1	inactive
COc1cc(NS(=O)(=O)c2ccc(NC(=S)NC(=O)c3ccccc3)cc2)nc(OC)n1	inactive
Cc1ccc(CN2CCC(CNC(=O)c3cnn(-c4ccccc4Cl)c3C3CCN(C(=O)OC(C)(C)C)CC3)CC2)cc1	inactive
O=C(Nc1ccc(S(=O)(=O)Nc2ncccn2)cc1)C12CC3CC(CC(C3)C1)C2	inactive

Compound	Potency
O=C(COc1ccccc1[N+](=O)[O-])NC1CC1	inactive
N#Cc1nc(/C=C/c2ccc(F)cc2)oc1NC1CCCCC1	inactive
COC(C(=O)Nc1ccc(C(C)=O)cc1)c1ccccc1 (configuration not stated)	inactive
COCCNCCOCCOc1cccc(OC)c1	inactive
Cc1ccccc1NC(=O)c1cc(S(=O)(=O)Nc2cccc(C(=O)O)c2)ccc1Cl	inactive
COc1ccc(Nc2ncc(C(=O)Nc3cc(C)ccc3OC)c3ccccc23)cc1	inactive
Oc1cc2c(cc1O)CN(C(=S)NCCc1ccc(Cl)cc1)CCC2	44.7 µM (active)
Oc1ccc2ccccc2c1N=Nc1nccs1	5.62 µM (active)
CCOc1cc2[nH]c(=O)n(Cc3ccc(C(=O)NCCCN4CCCC4=O)cc3)c(=O)c2cc1OCC	inactive
CCc1ccc(NC2Nc3cc(C)nn3S2)cc1 (configuration not stated)	22.4 µM (active)
Cc1c(CNC(C)c2ccccc2)c(C(=O)O)c(C)n1Cc1c(F)cccc1Cl (configuration not stated)	inactive
Cc1ccc(SCC(=O)Nc2ccc3oc(-c4ccccc4C)nc3c2)cc1	inactive
Cc1ccc(C(=O)Nc2ccc3[nH]c(=O)c(=O)[nH]c3c2)cc1	inactive
CC(C)Cn1c(=O)c2ccccc2n2c(CCC(=O)N3CCN(c4cccc(Cl)c4)CC3)nnc12	inactive
COc1ccc(-n2c(C)csc2=S)cc1	inactive
CCOC(=O)COc1cc(OCC(=O)OCC)c2c(=O)cc(-c3ccccc3)oc2c1	inactive
CC(C)Oc1ccc(NC(=O)c2cc3ccccc3o2)cc1	inactive
O=C(c1cn2ccccc2n1)N1CCc2c([nH]c3ccccc23)C1c1ccccn1 (configuration not stated)	inactive
COc1cc(/C=C/C(=O)OCC(=O)c2ccccc2)cc(OC)c1OC	inactive
COc1cc(OC)c(NC(=O)Cc2ccc(-n3c(C)nc4cccnc43)cc2)cc1Cl	inactive
Cc1ccccc1Nc1c(-c2ccccc2)nc2ncccn12	inactive
COc1cc(NS(=O)(=O)c2cccs2)cc(OC)c1	inactive
Cc1cc(/C=C2\SC(=O)N(C)C2=O)c(C)n1-c1cccc(C(=O)O)c1	56.2 µM (active)
COc1ccc(SCc2cc(=O)c3ccc(C)c(C)c3[nH]2)cc1	inactive
COC(=O)c1cccc(Cn2nnc3sc4c(c3c2=O)CCC(C(C)(C)C)C4)c1 (configuration not stated)	inactive
COc1ccccc1-c1nnc(-c2ccc(F)cc2)o1	inactive

Compound	Potency
COc1ccccc1NC(=O)CN1C(=O)c2ccccc2Sc2ccc(C(=O)N3CCCC3)cc21	inactive
COc1cc(Br)cc2cc(S(=O)(=O)c3ccccc3)c(=O)oc12	inactive
COc1ccccc1CNC(=O)NCc1noc2ccc(C)cc12	inactive
CCN(CC)c1cc(NC2CCCCC2)c2c3c(onc13)-c1ccccc1C2=O	8.91 µM (active)
N#Cc1ccccc1CN1C(=O)S/C(=C/c2cccn2-c2cccc(C(=O)O)c2)C1=O	56.2 µM (active)
COc1ccc2oc(=O)c(-c3cn4c(n3)sc3cc(OC)ccc34)cc2c1	inactive
COc1ccc(CCNC(=O)c2ccc3c(c2)sc2nc(-c4ccc(C)cc4)cn23)cc1OC	inactive
Cc1c(CCNC(=O)c2ccc(C(F)(F)F)cc2)sc2nc(-c3ccc(F)cc3)nn12	inactive
O=C(Nc1nnc(Cc2ccc(Cl)cc2)s1)c1cccnc1	inactive
O=c1ccc2c(-c3ccccc3S(=O)(=O)O)c3ccc(O)c(O)c3oc-2c1O	0.708 µM (active)
O=C(CN1CCOCC1)Nc1ccccc1	inactive
CC(C)CCNC(=O)CSc1nc2ccccc2nc1Cc1ccc(Cl)cc1	inactive
O=C(NCCCO)C(=O)Nc1c2c(nn1-c1ccc(F)cc1)CSC2	inactive
Cc1ccc(C)c(Cn2c(=O)n(CCC(=O)NCc3ccc4c(c3)OCO4)c(=O)c3sccc32)c1	inactive
Cc1ccc(NC(=O)C(=O)NCC(c2cccnc2)N2CCOCC2)cc1 (configuration not stated)	inactive
Cc1cc2c(cc1C)C(c1cccc(OC(C)C)c1)CC(=O)N2 (configuration not stated)	inactive
CC(=O)N1CCCc2ccc(NS(=O)(=O)c3ccc(F)cc3F)cc21	inactive
Nc1ncc(S(=O)(=O)Nc2ccc(OC(F)(F)F)cc2)cn1	inactive
C/C(=N/NC(=O)C1COc2ccccc2O1)c1ccco1 (configuration not stated)	inactive
CCC(=O)N1N=C(c2ccc(OC)cc2)CC1c1cn(-c2ccccc2)nc1-c1cccs1 (configuration not stated)	inactive
COc1ccc(S(=O)(=O)N2CCCC(C(=O)N3CCN(C)CC3)C2)cc1C (configuration not stated)	inactive
COc1ccccc1OCC(=O)OCc1cc(-c2ccco2)on1	inactive
COc1ccc(Cc2nnc(SC)[nH]c2=O)cc1	inactive
O=C(Nc1ccccc1F)C(c1ccccc1)N1Cc2ccccc2C1=O (configuration not stated)	inactive
Cc1ccc(C)c(Oc2c(C(F)(F)F)oc3c(CN4CCN(C)CC4)c(O)ccc3c2=O)c1	inactive
CCOC(=O)c1cccc(NC(=O)c2cc(S(=O)(=O)N3CCCC(C)C3)cn2C)c1 (configuration not stated)	inactive

Compound	Potency
O=C(NCCN1C(=O)C2C3C=CC(C3)C2C1=O)Nc1ccccn1 (configuration not stated)	inactive
Cc1nc(SCC(=O)Nc2ccc(C(=O)O)cc2)n[nH]1	inactive
Cc1ccc(CCNC(=O)c2ccc3c(c2)N(Cc2cc(C)ccc2C)C(=O)c2ccccc2S3=O)cc1 (configuration not stated)	inactive
Cc1sc2ncn(CC(=O)NCCN(C)C)c(=O)c2c1S(=O)(=O)N1CCC(C)CC1	22.4 µM (active)
COc1ccc(OC)c(NC(=O)CSc2nc3ccccc3nc2N2CCCCC2)c1	inactive
CCOc1ccc(C(=O)c2cn(Cc3ccccc3OC)c3ccc(F)cc3c2=O)cc1	inactive
COc1ccccc1NC(=O)C(=O)c1cc(C)n(-c2ccccc2F)c1C	inactive
CCn1c(SCC(=O)Nc2nccs2)nnc1-c1ccncc1	inactive
Nc1nnnn1/N=C/c1cccs1	inactive
O=C(Cc1ccc(Cl)cc1)c1ccccc1	inactive
Cn1c(=O)oc2cc(S(=O)(=O)CCC(=O)NCCc3ccc(Cl)cc3)ccc21	inactive
Cc1cnc(NC(=O)c2ccccn2)s1	56.2 µM (active)
CC(C)c1cc(C(=O)O)n[nH]1	28.2 µM (active)
CSc1ncc(C(=O)NCc2ccccc2Cl)c(C(F)(F)F)n1	inactive
CC[C@H](C)[C@@H](C(=O)N1CCNCC1)n1cc([C@@H](N)Cc2ccc(O)cc2)nn1	inactive
COc1ccc(OC)c(NC(=O)Cn2c(=O)n(Cc3ccccc3)c(=O)c3ccccc32)c1	inactive
O=C(Nc1nnc(S(=O)(=O)N2CCCc3ccccc32)s1)c1cccc(F)c1	50.1 µM (active)
CC1CCN(CC(O)COc2ccc(C(=O)c3ccccc3)cc2)CC1 (configuration not stated)	inactive
CC(OC(=O)c1ccc(Cl)cc1O)C(=O)NCCC1=CCCCC1 (configuration not stated)	inactive
CCOc1ccc(CCNC(=O)c2ccc3c(c2)sc2nc(-c4ccc(F)cc4)cn23)cc1OCC	inactive
Cc1cc(C)n(-c2ccc(NC(=O)C3CCCCN3C(=O)c3cccs3)cc2)n1 (configuration not stated)	inactive
c1ccc(-c2ccccc2OCCN2CCCCC2)cc1	8.91 µM (active)
COc1ccc(-c2nc(SCC(=O)N3CCCC3)n[nH]2)cc1	inactive
CN(C(=O)CSc1nc2ccccc2n1Cc1ccccc1C#N)c1ccccc1	inactive
